FLuc inh: Firefly luciferase inhibition profiling of diverse chemical library using quantitative high-throughput screening; purified P. pyralis luciferase, luminescence, biochemical; Potency, µM (highest dose often 115 µM), most hits filed as inhibitors; 76,000 compounds, 2.5% hits; AID 1347043, 2019; further: nearly all actives have a fitted effect of over 65% in size
Target sequence (P08659 whole entry, looked up): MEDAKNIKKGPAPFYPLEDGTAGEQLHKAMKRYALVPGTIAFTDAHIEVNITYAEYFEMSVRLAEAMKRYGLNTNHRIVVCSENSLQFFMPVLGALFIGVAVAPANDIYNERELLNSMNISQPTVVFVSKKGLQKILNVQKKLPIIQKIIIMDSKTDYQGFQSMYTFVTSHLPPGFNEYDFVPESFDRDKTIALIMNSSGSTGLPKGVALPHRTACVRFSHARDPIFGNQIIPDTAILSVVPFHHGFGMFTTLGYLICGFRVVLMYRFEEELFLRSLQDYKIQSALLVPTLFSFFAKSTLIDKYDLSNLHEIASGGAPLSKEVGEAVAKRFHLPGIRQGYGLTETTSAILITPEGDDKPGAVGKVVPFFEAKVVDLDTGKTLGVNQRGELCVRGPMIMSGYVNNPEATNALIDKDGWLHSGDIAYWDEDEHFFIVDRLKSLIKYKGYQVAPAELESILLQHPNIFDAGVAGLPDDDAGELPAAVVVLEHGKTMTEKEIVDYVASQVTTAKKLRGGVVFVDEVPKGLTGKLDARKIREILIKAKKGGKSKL
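Purified P. pyralis luciferase (10nM final) in 50mM Tris acetate pH 7.5, 10mM Mg acetate, 0.01% Tween-20, 0.05% BSA with 10uM D-luciferin and 10uM ATP. Compounds titrated qHTS. Luminescence imaged on CCD.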
HEK293 tox: Cytotoxic Profiling in HEK 293 Cell Line of Diverse Libraries Using Quantitative High-Throughput Screening; Potency, µM (top dose mostly 115 µM), usual class: inhibitors; AID 1345083, 2018; 94,000 compounds, 6.6% hits; HEK 293 viability, ATP luminescence (CellTiter-Glo), 48-72 h; further: nearly all actives have a fitted effect of over 60% in size
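ATP-coupled CellTiter-Glo luminescence served as viability read-out, recorded 10 min after reagent addition at room temperature. HEK 293 cells, 250 cells/well, had been incubated with pintool-transferred compound for 48 or 72 hr at 37 degree Celsius.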
hNpr1 antagonist: Natriuretic polypeptide receptor (hNpr1) antagonism - Primary qHTS | Atrial natriuretic peptide receptor 1 (Homo sapiens), P16066 | HEK293 hNpr1 GloSensor cGMP, ANP-stimulated luminescence | Potency, µM (doses to about 46.3 µM), hits mostly inhibitors | 76,000 compounds, 1.6% hits | AID 1347048, 2019; calls by dose curve; further: nearly all actives have a fitted effect of over 60% in size
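Compound pre-incubated 30 min at room temperature on GloSensor-loaded HEK293 cells stably carrying hNpr1 and the pGS-40F cGMP biosensor. Stimulation uses hNppA at 0.1 nM final; luminescence is taken at baseline and 20 min post-agonist.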
3T3 cytotox: Cytotoxic Profiling in NIH 3T3 Cell Line of Diverse Libraries Using Quantitative High-Throughput Screening; NIH 3T3 viability, CellTiter-Glo ATP luminescence, 48-72 h; Potency, µM (series often up to 96.7 µM), most hits filed as inhibitors; 94,000 compounds, 4.3% hits; AID 1345082, 2018; further: nearly all actives have a fitted effect of over 55% in size
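ATP-dependent luminescence (CellTiter-Glo) served as the viability signal for NIH 3T3 cells treated with compound for 48 or 72 hr at 37 °C.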
Numbers stand for hits; - = inactive; ? = inconclusive; . = no result shown; ! = not confirmed by another sample. Most compounds without a hit are left out; they make up all but 11% or so of the library. Unless noted, the call rests on the fitted dose curve; in most records, active means well fitted curve in the direction sought with a large enough effect; inconclusive means small, poorly fitted or top-dose-only effect, or another doubt; inactive means no such curve, though single readings can be large; an effect the other way counts as inactive or inconclusive.

SMILES	FLuc inh	HEK293 tox	hNpr1 antagonist	3T3 cytotox
Cc1cc(C)cc(C2(CNC(=O)C3CC4(CCNCC4)CN3)CCCC2)c1 (centres undefined)	-	79µM	-	?
COc1ccccc1-c1[nH]nc2ncc(C(=O)NCC3CCOCC3)nc12	-	-	-	39.8µM
C=CCn1c(-c2ccccc2Cl)cn2cc(C(=O)N3CCCC(O)C3)nc2c1=O (centres undefined)	-	-	-	-
COC(=O)[C@@H]1Cc2c([nH]c3ccccc23)[C@H]2C[C@@H](NCCN3CCOCC3)C[C@@H](c3ccc(F)cc3)N21	-	28.2µM	-	?
Fc1ccc(-c2ccc3ncc(Nc4ccncc4)n3n2)cc1	-	100µM	-	?
CCN1c2cc(C(=O)Nc3cccc(OC(F)(F)F)c3)ccc2C(=O)N2CCCCCC21 (centres undefined)	-	?	-	28µM
COCCN1CCN(C[C@@H]2C=C(C)[C@H](Cc3nnc(-c4cccnc4)o3)C[C@H]2C(C)C)CC1	-	?	-	?
COCCNC(=O)c1cc(C2CC2)nc2c1c(C1CCCN1)nn2-c1ccccc1 (centres undefined)	.	79µM	.	?
COc1ccc(-c2ccnc(N[C@H]3CO[C@H]4[C@@H]3OC[C@@H]4NC(=O)Nc3cccc(C(F)(F)F)c3)n2)cc1	-	39.8µM	-	39.8µM
O=C(Cc1cccc(Cl)c1)NC1CCN(c2cc(-c3ccccc3)[nH]n2)CC1	-	?	-	32µM
O=C(CC[C@@H]1CNC(=O)[C@@H]2C[C@H](NC(=O)Nc3cccc(Cl)c3)CN12)NCc1ccccc1	-	-	-	-
O=C1c2cnc(-c3cc(F)cc(F)c3)nc2OCCN1Cc1ccc(F)cc1F	-	?	-	-
Cc1c(F)cccc1NC(=O)N1CCC(OC2CCN(Cc3ccccc3)CC2)CC1	-	?	-	?
C=CCOc1cccc(C(=O)N2CCC(Cc3ccc(OC)cc3)(C(=O)OCC)CC2)c1	-	?	-	?
Cc1ccc(C)c(C(=O)N2CCN(C(=O)c3nnn4c3COC(c3ccc(Cl)cc3)C4)CC2)c1 (centres undefined)	-	45µM	?	?
COCCN1Cc2[nH]nc(-c3cccc(OC)c3)c2CC1=O	-	?	-	100µM
COCCNC(=O)c1ccc2nnc(-c3cc(C(F)(F)F)cc(C(F)(F)F)c3)n2c1	.	-	.	-
Cc1cccc(-c2nc3ccc(C(=O)NCCc4ccccc4)cc3o2)n1	.	100µM	.	?
O=C1COCC2(CN(Cc3ccsc3)C2)CN1Cc1cccc(OC(F)(F)F)c1	-	63µM	-	45µM
Cc1noc(-c2cccs2)c1C(=O)N1CCC(Cc2ccccc2)CC1	-	?	-	?
Cc1cnc(C(=O)N2Cc3ccccc3OC3(CCN(C(C)C)CC3)C2)cn1	.	-	.	-
Cc1noc(-c2ccc3c(c2)OCO3)c1C(=O)NC(C)CCc1ccccc1 (centres undefined)	-	45µM	-	?
O=C(C1CCCN1C(=O)c1ccc(F)cc1)N1CCC(c2nc3ccncc3[nH]2)CC1 (centres undefined)	.	-	.	-
COc1cccc(CNC(=O)C2CCCN(c3nccc(Nc4ccccc4OC)n3)C2)c1 (centres undefined)	.	?	.	32µM
O=C(NCc1ccccc1Cl)c1ccc2nnc(-c3ccoc3)n2c1	.	112µM	.	?
SMILES	FLuc inh	HEK293 tox	hNpr1 antagonist	3T3 cytotox
CCC1Oc2ccc(NC(=O)C3CCCC3)cc2CN(Cc2ccccc2Cl)C1=O (centres undefined)	-	79µM	-	?
COc1cccc(CN2Cc3cc(NC(=O)c4ccc([N+](=O)[O-])cc4)ccc3OCC2=O)c1OC	-	39.8µM	?	?
CC(C)CCN1CC[C@@H]2OCC(=O)N(Cc3c[nH]c4ccccc34)[C@H]2CC1	-	100µM	-	?
Cc1ccc(C)c(-c2cc3c(=O)n(CCNC(=O)c4ccc(N(C)C)cc4)ccn3n2)c1	-	?	-	?
O=C(O)Cn1ccc2cc(OCC3CCN(C(=O)OC4CCCC4)CC3)cnc21	?	-	-	31.6µM
CN(C)C[C@@H]1CN(S(C)(=O)=O)C[C@H]1NC(=O)CCC1CCCC1	-	-	-	-
CCOC(=O)[C@H]1C[C@]2(CCCCN(C)C2=O)N(C(=O)C2CC2)[C@H]1c1ccccc1	.	-	.	?
Cc1ccccc1C(=O)NC1CCN(Cc2ccc(-c3ccsc3)cc2)C1 (centres undefined)	.	79.4µM	.	?
Cc1ccc(C(=O)N[C@@H]2CN(Cc3ccncc3)C[C@H]2CN(C)C)cc1C	-	25µM	-	-
CC(C)c1ccc(CN2CCCC3(CCN(C(=O)c4ccnn4C)C3)C2)cc1 (centres undefined)	-	40µM	-	-
COCCNc1ncccc1-c1noc([C@@H]2CCCN2Cc2cccc(C#N)c2)n1	-	71µM	-	?
COc1cccc(N2C(=O)NC(=NC3CCCC3)C23CCN(Cc2cccn2C)C3)c1 (centres undefined)	.	-	.	-
CN(CCC1CCOCC1)C(=O)c1cc(COc2ccccc2F)[nH]n1	-	-	-	-
CN(C)C(=O)N1CCCCC(NC2CCN(c3ccc4c(c3)CCC4)CC2)C1 (centres undefined)	-	?	-	?
CN1CC(=O)N(C2CCCNCC2)Cc2c1ncnc2N1CCC(N2CCCCC2)CC1 (centres undefined)	.	-	.	-
O=C(Nc1cccc2ccccc12)O[C@@H]1CO[C@H]2[C@@H]1OC[C@@H]2Nc1nccc(-c2ccccc2)n1	-	?	-	-
O=C(NCc1ccc(F)cc1)c1ccc2nc(-c3cccnc3Cl)oc2c1	.	-	.	?
CC#CCn1cc2c3c(cccc31)[C@H](CC(C)C)N[C@H](C(=O)N1CCN(CCO)CC1)C2	-	?	-	?
O=C(C[C@H]1NC(=O)c2ccccc2NC1=O)Nc1nc(-c2cccnc2)cs1	-	45µM	-	?
Cc1ccc(-c2cc3c(=O)n(CCNC(=O)Cc4ccccc4Cl)ccn3n2)c(C)c1	2.5µM	-	-	-
O=C(c1ccc(C(F)(F)F)cc1)N1CCC2(C1)C(=O)N(CCc1ccccc1)c1ccccc12 (centres undefined)	-	32µM	?	40µM!
CC1(CNCc2ccccc2)COc2ccc(C(=O)Nc3cccc(Cl)c3)cc2N1 (centres undefined)	-	?	-	?
Cc1ccc(CN2CCCN(S(=O)(=O)c3ccccc3)CCC(=O)NCC2)o1	-	-	-	-
NC(=O)c1ccc(Nc2cnc3ccc(-c4ccccc4)nn23)cc1	-	?	-	28µM
Cc1cncnc1C1CCN(c2cc(C3CC(N)C3)ncn2)CC1 (centres undefined)	-	-	-	-
Cc1ccc(CN2CCCC3(CCC(=O)N(CCc4cnc[nH]4)C3)C2)s1 (centres undefined)	-	-	-	-
CN(Cc1ccccc1C(F)(F)F)C(=O)Cc1ccc(F)cc1	-	?	-	?
CC(C)NC(=O)CCC1CCN(C(=O)c2ccccc2F)CC1	40µM	-	-	-

Screening results (PubChem BioAssay)
